“And” between values parts separate entries of the source, which are not always exact repeats. Identical values can stand only once. Results filed as inconclusive are left out. Unmarked numbers belong to inactive results. The source made the active and inactive calls. Calls follow the shape of the dose curve; as a rule, active = well fitted cell-killing curve with a large enough effect; inconclusive = small, poorly fitted or top-dose-only effect, or effect the other way; inactive = no such curve, though single readings can be large or run the other way.
% is scaled to controls: 0 for no effect and ±100 for the full control effect; potency is read from the fitted curve at half-maximal effect.

A short description of the experiment: qHTS of pediatric cancer cell lines to identify multiple opportunities for drug repurposing: Confirmatory screen for RD cells (AID 1347124).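 Also: cells exposed to compound for 48 h before viability readout; nearly all actives have a fitted effect of over 65% in size.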 The following applies: RD rhabdomyosarcoma cell viability; series mostly up to 45.9 µM; activity change, negative = cytotoxic: at the top concentration. An excerpt:
Drug repurposing or repositioning has been offered as a strategy for drug development in oncology programs. This approach has special potential for childhood cancers and other rare or orphan diseases, where the expected return on new drug development has been a disincentive to pharmaceuticals.
In this project we exploit the poly-pharmacology of drugs to discover new indications via phenotypic screening of a panel of 19 well-characterized cell lines derived from solid tumors seen in children and adolescents. The goal is to identify approved drugs with previously unrecognized anticancer properties that has the potential to reveal new mechanisms and biological processes involved in carcinogenesis or drug resistance. We employed a titration-based paradigm (quantitative high-throughput screening or qHTS), where all compounds were tested at multiple concentrations for their effect on cell viability. Concentration-response curves (CRCs) were derived directly from the primary screen, and both potency and efficacy values were used to identify compounds with robust bioactivity profiles. We screened the NIH Chemical Genomics Center (NCGC) Pharmaceutical Collection (NPC) and Mechanism Interrogation Plate (MIPE) small molecule collections of approved and investigational compounds against these cell lines; and measured metabolically active cells after 48 hours of compound treatment as a proxy for cell viability.
Assay Submitter: Nathalia J. Martinez, National Center for Advancing Translational Sciences, National Institutes of Health, Rockville, MD, USA; email: natalia.martinez@nih.gov
[1] Shen, M et al. Quantitative high-throughput phenotypic screening of pediatric cancer cell lines identifies multiple opportunities for drug repurposing. Oncotarget 2017 Dec 19;9(4):4758-4772. PMID 29435139.
The cells were obtained from University of North Carolina (UNC), Pediatric Preclinical Testing Program (PPT), and Coriell Institute (CI).
qHTS cell viability assay:
Cells were assayed in growth media at a density of 500-1,000 cells/well. Five microliters of cells were dispensed into 1,536-well, white, solid-bottom, TC-treated plates (Greiner Bio One) using a multidrop dispenser and incubated at 37 degrees C, 5% CO2, under a humidified atmosphere for 5 hours. Twenty-three nanoliters of compounds and controls (neutral control DMSO or positive control bortezomib at final concentration of 2.3 µM) were subsequently transferred by Kalypsys pintool. For primary screens, the MIPE collection was tested at 11-point dilutions (final concentrations range from 0.78 nM to 46 µM) and the NPC collection at 8-point dilutions (final concentrations range from 0.59 nM to 46 µM). Compounds tested in follow-up screens were assayed at 11-point dilutions. Cells were incubated for 48 hours, followed by addition of 3 µL of CellTiter-Glo (Promega). After a 15 min incubation at room temperature, samples were analyzed for luminescence intensity using a ViewLux High-throughput CCD imager equipped with clear filters.
`C=C(c1ccc(C(=O)O)cc1)c1cc2c(cc1C)C(C)(C)CCC2(C)C`: the “activity change, negative = cytotoxic” value is 10.6%.
`CCN(CCO)CCCC(C)Nc1ccnc2cc(Cl)ccc12` (stereo not drawn): the “activity change, negative = cytotoxic” value was 3.4%.
Regarding `CCCCc1ccc2nc(NC(=O)OC)[nH]c2c1`, the Potency was 0.369 µM (active).
Regarding `Nc1nc(OCc2ccccc2)c2[nH]cnc2n1`, the “activity change, negative = cytotoxic” value was -0.745%.
Turning to `CN(C)c1ccc(O)c2c1C[C@H]1C[C@H]3[C@H](N(C)C)C(=O)C(C(N)=O)=C(O)[C@@]3(O)C(=O)C1=C2O`, the “activity change, negative = cytotoxic” value is 7.47%.
Take `COc1cc(C(C)=O)ccc1OCCCN1CCC(c2noc3cc(F)ccc23)CC1`: the “activity change, negative = cytotoxic” value was 4.94%.
With `CC[C@]1(O)C[C@H]2CN(CCc3c([nH]c4ccccc34)[C@@](C(=O)OC)(c3cc4c(cc3OC)N(C=O)[C@H]3[C@@](O)(C(=O)OC)[C@H](OC(C)=O)[C@]5(CC)C=CCN6CC[C@]43[C@@H]65)C2)C1`, the Potency is 52.2 nM (active) and 147 nM (active).
The same measure, in the same setting: the value for `CCc1nc(N)nc(N)c1-c1ccc(Cl)cc1` was 9.27 µM (active).
`O=C1c2c(O)cc(O)cc2OC(c2ccc(O)c(O)c2)C1O` (stereo not drawn): the “activity change, negative = cytotoxic” value was 14.1%.
Turning to `CCN(CC)CCOc1ccc(Nc2ncc3cc(-c4c(Cl)cccc4Cl)c(=O)n(C)c3n2)cc1`, the Potency is 2.33 µM (active).
With `CC1(C)C(=O)N(CCN2CCC(C(=O)c3ccc(F)cc3)CC2)c2ccccc21`, the “activity change, negative = cytotoxic” value is 10.5%.
Regarding `C[C@]12CCC(=O)C=C1CC[C@@H]1[C@H]2[C@@H](O)C[C@@]2(C)[C@H]1CC[C@]2(O)C(=O)CO`, the “activity change, negative = cytotoxic” value is 2.55%.
Consider `Oc1ccc(-c2nc(-c3ccc(F)cc3)c(-c3ccncc3)[nH]2)cc1`, for which the “activity change, negative = cytotoxic” value is -13.7%.
With `Nc1ccn([C@@H]2O[C@H](CO)[C@@H](O)C2O)c(=O)n1` (stereo partly drawn), the “activity change, negative = cytotoxic” value was 18.1%.
On the same count and under the same terms, the value for `Cc1ccc(Nc2nccc(N(C)c3ccc4c(C)n(C)nc4c3)n2)cc1S(N)(=O)=O` was -1.95%.
Take `Cc1ccc(NC(=O)c2ccc(CN3CCN(C)CC3)cc2)cc1Nc1nccc(-c2cccnc2)n1`: the “activity change, negative = cytotoxic” value is 13.5%.
Regarding `CS(=O)(=O)OCCCCOS(C)(=O)=O`, the “activity change, negative = cytotoxic” value is 13.3%.
As for `O=C(NCC1CCCCN1)c1cc(OCC(F)(F)F)ccc1OCC(F)(F)F` (stereo not drawn), the “activity change, negative = cytotoxic” value is 25.6%.
In the case of `Cc1c(C(=O)NN2CCCCC2)nn(-c2ccc(Cl)cc2Cl)c1-c1ccc(Cl)cc1`, the “activity change, negative = cytotoxic” value was -17.7%.
As for `CC(C)C[C@H](NC(=O)[C@H](Cc1ccccc1)NC(=O)c1cnccn1)B(O)O`, the Potency is 0.0414 µM (active).
Take `O=C(CCc1ccc(O)cc1)c1c(O)cc(O)cc1O`: the “activity change, negative = cytotoxic” value was 5.17%.
For `c1cnc2cc3c(cc2n1)C1CNCC3C1`, the “activity change, negative = cytotoxic” value is 8.12%.
Same read-out and setting: under `CCOc1cc(CC(=O)N[C@@H](CC(C)C)c2ccccc2N2CCCCC2)ccc1C(=O)O` stands 14.1%.
`CCCOc1ccc2nc(NC(=O)OC)[nH]c2c1`: the Potency is 1.65 µM (active).
On to `Nc1ncn([C@H]2C[C@H](O)[C@@H](CO)O2)c(=O)n1`, for which the “activity change, negative = cytotoxic” value was 12.3%.
`CN(C)c1ccc2nc3ccc(=[N+](C)C)cc-3sc2c1`: the Potency is 14.7 µM (active).
Regarding `CCN(CC)C(=S)SSC(=S)N(CC)CC`, the Potency was 4.65 µM (active).
In the case of `Cc1nc(Nc2ncc(C(=O)Nc3c(C)cccc3Cl)s2)cc(N2CCN(CCO)CC2)n1`, the “activity change, negative = cytotoxic” value is 10.6%.

(Values after PubChem BioAssay (NCATS).)
